The values below come from PubChem BioAssay (NCI).

The panel holds about 79,000 compounds, 15% with a hit somewhere; the sample as a whole holds those more often. Unmarked numbers belong to inactive results. Active and inactive are the calls of the source. Rule as the data show it: active = growth inhibition above about 70%; inactive = the rest.

The assay in a line: NCI Yeast Anticancer Drug Screen. Data for the bub3 strain (AID 167). As to conditions: S. cerevisiae bub3 mutant strain, at 100.0 µM, stronger effect = higher value. The method, boiled down:
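Inhibition values come from growth of compound-treated mutant yeast normalised to vehicle-treated controls.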
For the compound `COc1cc(/C=C2\CCC/C(=C\c3ccc(O)c(OC)c3)C2=O)ccc1O`, the growth inhibition was -12%.

On to `CN(C)CCNC(=O)c1cccc2cc([N+](=O)[O-])ccc12`, for which the growth inhibition was 85% (active).

As to `CCC(C)(C)c1ccc(Oc2cccc(C(=O)O)c2)cc1`, the growth inhibition was 84% (active).

`CCCCCCSc1ncnc2[nH]ncc12`: the growth inhibition is 6%.

Turning to `CC(=O)Nc1ccc(/C=C/[N+](=O)[O-])cc1`, the growth inhibition was 72% (active).

Consider `CCOC(=O)c1[nH]n(-c2ccccc2)c(=O)c1C=NC(=S)C(N)=S`, for which the growth inhibition was 97% (active).

As for `CCCC(O)C1CC(C(C)C)CCC1C` (stereo not drawn), the growth inhibition is 98% (active).

Consider `O=[n+]1c2ccccc2n([O-])c2cc(Br)ccc21`, for which the growth inhibition is 99% (active).

Turning to `CN(C)CCNC(=O)c1cccc2c1Oc1c(cccc1[N+](=O)[O-])O2`, the growth inhibition was 74% (active).

In the case of `Nc1ncc(-c2ccc(Br)cc2)s1`, the growth inhibition was 97% (active).

Consider `Cc1cc2cc3cc(C)c(N)cc3nc2cc1N`, for which the growth inhibition was 92% (active).

Take `CC12C(=O)OC(=O)C(c3ccccc31)c1ccccc12`: the growth inhibition is 2%.

Consider `c1ccc2c(OCC3CO3)cccc2c1` (stereo not drawn), for which the growth inhibition is 21%.

Consider `CCOC(=N)c1ccc(O)c(OC)c1`, for which the growth inhibition is 79% (active).

In the case of `Nc1cc(N)c(N=Nc2cccc3c(S(=O)(=O)O)cccc23)cc1N=Nc1cc([N+](=O)[O-])ccc1O`, the growth inhibition was 53%.

For the compound `COC(=O)Oc1cc(Cl)c(Cl)cc1Cl`, the growth inhibition is 3%.

Turning to `O=C(O)C1CC(c2ccccc2)=NN1c1ccccc1` (stereo not drawn), the growth inhibition was 94% (active).

On to `COc1cc([C@@H]2c3cc4c(cc3[C@@H](Nc3ccc(NC(=O)c5cc([N+](=O)[O-])cn5C)cc3)[C@H]3COC(=O)[C@H]23)OCO4)cc(OC)c1O`, for which the growth inhibition is 43%.
